Experimental data from the supplement of paper PMC6607015.
Structures can show the parent of a compound that is named as a salt.

Key:
Details in all cases: compound concentration in added solution (µM; 5 µl added to 20 µl cells): 10; 18 h
A431 [1] = experiment: LBPA endosome anti-LBPA integrated intensity (sum per cell), Z-score; higher = more LBPA staining
Method in brief: (§1)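 Per-cell integrated LBPA or filipin intensity, whole-cell or within LBPA endosomes, is expressed as Z-scores normalised in AcuityXpress. HeLa MZ or A431 cells, 3,500 per well in 20 µl, sat on 5 µl of 10 µM compound solution in duplicate 384-well imaging plates for 18 h. They were then fixed in 4% PFA, stained, imaged in four 20× fields per well and segmented using MetaXpress.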

HeLa MZ [2] = experiment: as above
Method in brief: as §1

A431 [3] = experiment: whole-cell filipin (free cholesterol) integrated intensity, Z-score; higher = more cholesterol staining
Method in brief: as §1

HeLa MZ [4] = experiment: as above
Method in brief: as §1

A431 [5] = experiment: filipin (cholesterol) integrated intensity within LBPA endosomes, Z-score; higher = more cholesterol in LBPA endosomes
Method in brief: as §1

HeLa MZ [6] = experiment: as above
Method in brief: as §1

Compound	LBPA endosome anti-LBPA integrated intensity (z-score) (A431 [1])	LBPA endosome anti-LBPA integrated intensity (z-score) (HeLa MZ [2])	whole-cell filipin (z-score) (A431 [3])	whole-cell filipin (z-score) (HeLa MZ [4])	filipin (z-score) (A431 [5])	filipin (z-score) (HeLa MZ [6])
C=CC1=C(C(=O)O)N2C(=O)[C@@H](NC(=O)/C(=N\OCC(=O)O)c3csc(N)n3)[C@H]2SC1 [Cefixime]	-0.497	-0.00426	-0.828	-0.585	-0.573	-0.64
C[C@H](CCC(=O)O)[C@H]1CC[C@H]2[C@@H]3[C@@H](O)C[C@@H]4C[C@H](O)CC[C@]4(C)[C@H]3CC[C@]12C [Urosiol]	-0.47	-1.19	-0.529	-0.329	-0.433	-0.53
CC1(C)S[C@@H]2[C@H](NC(=O)[C@H](N)c3ccccc3)C(=O)N2[C@H]1C(=O)OC1OC(=O)c2ccccc21 (some centres not stated) [Talampicillin hydrochloride]	-0.446	0.322	-0.121	0.482	-0.392	-0.35
O=C(O)c1cc(-c2ccc(F)cc2F)ccc1O [Diflunisal]	-0.321	-0.139	-0.11	-0.25	-0.434	-0.569
CCC(=O)O[C@]1(C(=O)CCl)[C@@H](C)C[C@H]2[C@@H]3CCC4=CC(=O)C=C[C@]4(C)[C@@]3(F)[C@@H](O)C[C@@]21C [Clobetasol propionate]	-0.343	-0.845	0.00699	-0.332	-0.266	-0.465
CC(=O)OCC(=O)NCCCOc1cccc(CN2CCCCC2)c1 [Roxatidine Acetate HCl]	-0.585	-0.0177	-0.731	-0.282	-0.524	-0.38
NCC[C@H](O)C(=O)N[C@@H]1C[C@H](N)[C@@H](O[C@H]2O[C@H](CN)[C@@H](O)[C@H](O)[C@H]2O)[C@H](O)[C@H]1O[C@H]1O[C@H](CO)[C@@H](O)[C@H](N)[C@H]1O [Amikacin hydrate]	-0.71	-0.821	-1.06	-0.44	-0.672	-0.666
CNc1ncnc2c1ncn2[C@@H]1O[C@H](CO)[C@@H](O)[C@H]1O [N6-methyladenosine]	-0.364	0.218	-0.443	0.122	-0.45	-0.43
Clc1ccc(COC(Cn2ccnc2)c2ccc(Cl)cc2Cl)c(Cl)c1 (configuration not stated) [Miconazole]	0.0492	1.55	0.107	0.176	-0.0467	0.514
NC[C@H]1O[C@H](O[C@H]2[C@H](O[C@@H]3O[C@H](CO)[C@@H](O)[C@H]3O)[C@@H](O)[C@H](N)C[C@@H]2N)[C@H](N)[C@@H](O)[C@@H]1O [Ribostamycin sulfate salt]	-0.548	1.92	-0.165	2.24	-0.516	-0.59
CC1(C)O[C@@H]2[C@@H](CO[C@@]3(COS(N)(=O)=O)OC(C)(C)O[C@@H]23)O1 [Topiramate]	-0.482	-0.13	-0.0917	-0.317	-0.419	-0.514
CCN(CC)CCNC(=O)c1cc(S(C)(=O)=O)ccc1OC [Tiapride hydrochloride]	-0.48	0.333	-0.576	-0.522	-0.565	-0.513
CC(C)NC(=N)NC(=N)Nc1ccc(Cl)cc1 [Proguanil hydrochloride]	-0.302	1.15	-0.0125	0.372	-0.375	-0.0535
Nc1nc2c(ncn2COC(CO)CO)c(=O)[nH]1 [Ganciclovir]	-0.282	0.382	-0.0797	0.0803	-0.332	-0.411
CC(=O)Oc1ccccc1C(=O)Oc1ccccc1C(=O)O [Acetylsalicylsalicylic acid]	-0.367	-0.319	-0.583	-0.226	-0.456	-0.52
NC(=O)c1ncn([C@@H]2O[C@H](CO)[C@@H](O)[C@H]2O)n1 [Ribavirin]	-0.391	-0.778	-0.377	-0.839	-0.376	-0.688
NC(=O)N1c2ccccc2CC(=O)c2ccccc21 [Oxcarbazepine]	-0.669	-1.06	-0.767	-1.13	-0.582	-0.729
CC(C)NC[C@@H](O)COc1ccc(CC(N)=O)cc1 [(R)-(+)-Atenolol]	-0.596	-1.65	-0.23	-0.591	-0.512	-0.472
NC(=O)N1c2ccccc2C=Cc2ccccc21 [Carbamazepine]	-0.439	-0.106	-0.553	-0.708	-0.587	-0.687
C[N+](C)(C)CCCCCC[N+](C)(C)C [Hexamethonium dibromide dihydrate]	-0.482	-1.09	-0.483	-0.775	-0.514	-0.624
Nc1cc(C(Cl)=C(Cl)Cl)c(S(N)(=O)=O)cc1S(N)(=O)=O [Clorsulon]	-0.372	0.212	-0.73	-0.454	-0.454	-0.586
CO[C@@]1(NC(=O)C2SC(=C(C(N)=O)C(=O)O)S2)C(=O)N2C(C(=O)O)=C(CSc3nnnn3C)CS[C@@H]21 (some centres not stated) [Cefotetan]	-0.675	-1.41	-0.843	-0.864	-0.604	-0.594
CN(C)CC/C=C1\c2ccccc2CSc2ccccc21 [Dosulepin hydrochloride]	1.61	0.828	1.17	0.164	1.82	0.976
O=C(c1ccc(F)cc1)C1CCN(CCn2c(=O)[nH]c3ccccc3c2=O)CC1 [Ketanserin tartrate hydrate]	0.533	0.294	0.959	0.523	0.805	0.808

Compound	LBPA endosome anti-LBPA integrated intensity (z-score) (A431 [1])	LBPA endosome anti-LBPA integrated intensity (z-score) (HeLa MZ [2])	whole-cell filipin (z-score) (A431 [3])	whole-cell filipin (z-score) (HeLa MZ [4])	filipin (z-score) (A431 [5])	filipin (z-score) (HeLa MZ [6])
CC(O)(P(=O)(O)O)P(=O)(O)O [Etidronic acid, disodium salt]	-0.428	-0.376	-0.14	-0.368	-0.461	-0.4
Oc1ccc(OCc2ccccc2)cc1 [Monobenzone]	-0.343	2.16	2.23	2.56	-0.548	-0.736
NS(=O)(=O)c1cc2c(cc1Cl)N=CNS2(=O)=O [Chlorothiazide]	-0.508	-0.375	-0.521	-0.988	-0.472	-0.537
CS(=O)(=O)c1ccc([C@@H](O)[C@@H](CO)NC(=O)C(Cl)Cl)cc1 [Thiamphenicol]	-0.461	-0.533	-0.551	-0.526	-0.439	-0.625
CC1(C)S[C@@H]2[C@H](NC(=O)[C@H](NC(=O)N3CCNC3=O)c3ccccc3)C(=O)N2[C@H]1C(=O)O [Azlocillin sodium salt]	-0.496	-0.655	-0.388	-0.517	-0.464	-0.493
CNCC(O)c1ccc(O)c(O)c1 (configuration not stated) [Racepinephrine HCl]	-0.253	-0.0976	0.725	0.18	-0.509	-0.366
CC(=O)/N=c1/sc(S(N)(=O)=O)nn1C [Methazolamide]	-0.623	-1.23	-0.758	-0.523	-0.506	-0.535
O=P(O)(O)C(Cl)(Cl)P(=O)(O)O [Clodronate]	-0.576	-0.865	-0.177	-0.446	-0.541	-0.434
OC(CCN1CCCCC1)(c1ccccc1)c1ccccc1 [Pridinol methanesulfonate salt]	-0.0313	0.215	-0.378	-0.508	-0.23	-0.0603
NS(=O)(=O)c1cc2c(cc1Cl)NC(C(Cl)Cl)NS2(=O)=O (configuration not stated) [Trichlormethiazide]	-0.262	0.0655	-0.129	-0.0923	-0.393	-0.381
CCn1cc(C(=O)O)c(=O)c2cnc(N3CCCC3)nc21 [Piromidic acid]	-0.472	-0.684	-0.293	0.123	-0.374	-0.418
C[C@@H]1[C@H](O)[C@@H](C)/C=C/C=C/C=C/C=C/C=C/C=C/C=C/[C@H](O[C@@H]2O[C@H](C)[C@@H](O)[C@H](N)[C@@H]2O)C[C@@H]2O[C@](O)(C[C@@H](O)C[C@@H](O)[C@H](O)CC[C@@H](O)C[C@@H](O)CC(=O)O[C@H]1C)C[C@H](O)[C@H]2C(=O)O [Amphotericin B]	0.731	-0.696	-0.156	0.222	0.0841	-0.26
N#CC(c1ccc(Cl)cc1)c1c(Cl)cc(-n2ncc(=O)[nH]c2=O)cc1Cl (configuration not stated) [Diclazuril]	-0.281	0.505	0.197	0.559	-0.215	-0.204
CN1CCCC(CC2c3ccccc3Sc3ccccc32)C1 (configuration not stated) [Metixene hydrochloride]	3.73	1.25	0.301	-0.563	3.15	1.94
CC(=O)Nc1c(I)c(C(=O)N[C@H]2C(O)O[C@H](CO)[C@@H](O)[C@@H]2O)c(I)c(N(C)C(C)=O)c1I (some centres not stated) [Metrizamide]	-0.495	-0.295	-0.527	-0.9	-0.561	-0.597
N=C(N)N1CCc2ccccc2C1 [Debrisoquin sulfate]	-0.566	-0.193	-0.719	-0.695	-0.556	-0.606
O=C(O)c1cccnc1Nc1cccc(C(F)(F)F)c1 [Niflumic acid]	-0.414	-0.666	-0.705	-0.278	-0.444	-0.519
c1ccc(CC2=NCCN2)cc1 [Tolazoline hydrochloride]	-0.404	0.69	-0.609	-0.502	-0.487	-0.331
CCN(CC)C(C)CN1c2ccccc2Sc2ccccc21 (configuration not stated) [Ethopropazine hydrochloride]	3.1	5.78	2.83	2.95	2.11	1.8
CC(=O)O[C@H]1C[C@@]2(C)[C@@H](C[C@@H](O)[C@H]3[C@@]4(C)CC[C@@H](O)[C@@H](C)[C@@H]4CC[C@@]32C)/C1=C(\CCC=C(C)C)C(=O)O [Fusidic acid sodium salt]	-0.322	0.503	-0.581	0.0569	-0.49	-0.416
CCN(CC)CCOC(=O)C1(c2ccc([N+](=O)[O-])cc2)CCCC1 [Nitrocaramiphen hydrochloride]	-0.558	0.568	-0.0743	-0.278	-0.346	-0.0224
CC(COc1ccccc1)NC(C)C(O)c1ccc(O)cc1 (configuration not stated) [Isoxsuprine hydrochloride]	-0.187	0.869	-0.214	-0.465	-0.444	-0.378
CCCCOC(=O)c1ccc(N)cc1 [Butamben]	-0.33	0.449	-0.437	-0.221	-0.356	-0.552
